Giardia FBPA inh: qHTS Assay for Inhibitors of Fructose-1,6-bisphosphate Aldolase from Giardia Lamblia | actives 0.71% (n = 290,000) | purified Giardia FBPA | Potency, µM (series often up to 59.6 µM), most hits filed as inhibitors | A8B2U2 | AID 2451, 2010; also: nearly all actives have a fitted effect of over 55% in size
Target sequence (A8B2U2 whole entry, looked up): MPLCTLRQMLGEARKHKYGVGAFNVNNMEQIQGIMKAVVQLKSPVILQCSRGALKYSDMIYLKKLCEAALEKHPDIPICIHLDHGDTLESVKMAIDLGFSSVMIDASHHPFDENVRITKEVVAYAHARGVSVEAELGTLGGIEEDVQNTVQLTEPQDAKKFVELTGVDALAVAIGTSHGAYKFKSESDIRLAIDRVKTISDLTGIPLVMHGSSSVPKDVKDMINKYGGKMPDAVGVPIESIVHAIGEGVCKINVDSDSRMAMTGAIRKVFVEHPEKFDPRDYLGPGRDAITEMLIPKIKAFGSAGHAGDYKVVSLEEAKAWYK
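Giardia FBPA (40 nM reagent) was preincubated 10 min at RT with compound (up to 57.5 uM final), then substrate plus GAPDH/TPI/NAD/arsenate coupling system with diaphorase/resazurin was added; resorufin fluorescence (525/598 nm) was read after 20 min.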
LmPK inh: qHTS Assay for Inhibitors of Leishmania Mexicana Pyruvate Kinase (LmPK) | Q27686 | purified LmPK, Kinase-Glo ATP luminescence, 1 h | Potency, µM (titrated, usually from 57.5 µM), most hits filed as inhibitors | actives 0.37% (n = 290,000) | AID 1721, 2009
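0.1 nM LmPK, 0.5 mM PEP, 0.1 mM ADP; 50 mM imidazole pH 7.2, 7 mM MgCl2, 50 mM KCl; 1 h RT. Kinase-Glo luminescence readout, normalized to no-enzyme (full inhibition) and uninhibited wells.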
Shiga toxin inh: A qHTS for Small Molecule Inhibitors of Shiga Toxin; Vero cells, Shiga toxin protein synthesis inhibition reporter; AID 2315, 2010; actives 9.2% (n = 290,000); inhibition, % at 38.7 µM; in the data active = inhibition mostly above about 28%, no sharp cut-off; inactive = mostly below about 43%
Tb PYK inh: qHTS of Trypanosoma Brucei Inhibitors. pyruvate kinase (Trypanosoma brucei), Q57TT1. AID 624173, 2012. TbPYK enzyme, Kinase-Glo Plus ATP luminescence, 45 min. actives 0.12% (n = 410,000). Potency, µM (highest dose often 76.8 µM), actives largely listed as inhibitors; also: nearly all actives have a fitted effect of over 50% in size
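Activity of T. brucei pyruvate kinase was followed by Kinase-Glo Plus luminescence after the enzyme reacted 45 min at room temperature with 130 uM ADP (final) and substrate. Test compounds were added before ADP at multiple concentrations.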
RE007 growth inh: qHTS Assay for Inhibitors of the HIV-1 protein Vpr | S. pombe RE007 Vpr strain, BacTiter-Glo ATP luminescence, 24 h | Potency, µM (highest dose often 92.2 µM), usual class: inhibitors | actives 0.21% (n = 360,000); active = well fitted falling curve with a large enough effect; inconclusive = small, poorly fitted or top-dose-only effect; inactive = no such curve, though single readings can be large or run the other way; also: nearly all actives have a fitted effect of over 50% in size
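Fission yeast RE007 carrying one integrated HIV-1 vpr copy, seeded at OD 0.01 in PMG+AL medium with 23 nL pinned compound. Grown 24 h at 30 degrees; viability read by BacTiter-Glo luminescence after 5 min.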
CHX counter: Cycloheximide Counterscreen for Small Molecule Inhibitors of Shiga Toxin; cell reporter, cycloheximide protein synthesis inhibition counterscreen; max response, %; actives 12% (n = 300,000); in the data active = max response mostly above about 13%, no sharp cut-off; inactive = mostly below about 14%; also: read at 38.3 µM for the half of the compounds with a filed dose
Hits are given with their value; - = inactive; ? = inconclusive; . = no result shown; + = active, no number; [ ] = another dose, or the depositor's remark. Shown is part of a subset that was picked to be rich in hits. Unless noted, calls follow the shape of the dose curve; as a rule, active = well fitted curve in the direction sought with a large enough effect; inconclusive = small, poorly fitted or top-dose-only effect, or another doubt; inactive = no such curve, though single readings can be large; an effect the other way counts as inactive or inconclusive.

SMILES	Giardia FBPA inh	LmPK inh	Shiga toxin inh	Tb PYK inh	RE007 growth inh	CHX counter
S=c1[nH]nc(COc2ccc(Cl)cc2)n1-c1ccccc1	-	?	.	8.9µM	-	-
CN(C)/C=N/C1=C(C#N)C(c2cccs2)c2ccc3ccccc3c2O1 (stereo not given)	?	-	66	-	-	47
CC(C)NCc1nnc(-c2ccccc2Cl)o1	-	-	39	-	-	-
COc1cc2c(cc1NC(=O)c1ccc3c(c1)OCO3)oc1ccccc12	-	-	92	-	-	41
CC(=O)Nc1cccc(Nc2nc3ccccc3n3c(C)nnc23)c1	.	.	.	-	.	.
O=C(N/N=C/c1ccncc1)c1ccc(COc2cccc3cccnc23)cc1	-	-	-	-	-	-
CN(C)/C=N/S(=O)(=O)c1cccn1-c1ncc(C(F)(F)F)cc1Cl	-	-	-	-	-	-
CCCSc1nsc(SCCC)c1C#N	-	-	46	-	-	22
CCOC(=O)c1c(S(=O)(=O)N2CCCC(C(=O)NCc3ccc(Cl)cc3)C2)c(C)n(C)c1C (stereo not given)	.	.	.	-	.	.
O=C(NCc1ccccc1Cl)C(=O)NCC(c1cccs1)S(=O)(=O)c1cccs1 (stereo not given)	.	.	.	-	.	.
Cc1ccc(NC(=O)CN2CCN(C(=O)c3ccco3)CC2)cc1	-	-	-	-	-	-
CCCC(=O)NNC(=O)CC(=O)Nc1ccccc1C(=O)O	-	-	-	-	-	-
Cc1ccc(-c2nnc(COC(=O)c3cccs3)o2)cc1	-	-	80	-	-	54
CCOC(=O)c1cnc2ccc(OCC)cc2c1NCCCN1CCOCC1	-	-	-	?	-	18
COc1cc(C2c3c(oc4ccccc4c3=O)C(=O)N2c2nncs2)cc(OC)c1OC (stereo not given)	.	.	.	-	.	.
CC(/C=N/NC(=O)c1ccccc1F)c1ccccc1 (stereo not given)	-	-	165.2	-	-	29.8
COc1ccc(C(=O)N/N=C/c2ccc(OC)c(COc3ccc(F)cc3)c2)cc1	-	-	-	-	-	-
COc1ccc(Nc2ncc(C#N)c(N)n2)c(OC)c1	-	-	70	-	-	20
Cc1cccc(OCc2nc(CC(=O)Nc3ccc(C)cc3C)cs2)c1	.	.	.	-	.	.
CCOC(=O)Cc1csc(N/N=C\c2ccc(N(C)C)cc2)n1	-	-	63.7	-	-	24.0
Cc1ccc(C2C3C(=O)N(c4ccc(C)cc4)C(=O)C3N3CCCN23)cc1 (stereo not given)	-	-	-	-	-	-
COc1cccc(-n2ccnc2SCC(=O)Nc2nccs2)c1	-	-	-	-	-	21.4
CCCCSCCCNC(=O)CN1C(=O)COc2ccc(S(=O)(=O)N3CCC(C)CC3)cc21	.	.	.	-	.	.
CCCN1C(=O)/C(=C\C=C2/Sc3ccccc3N2CC)SC1=S	-	-	-	.	.	-
O=C(Nc1ncc(Cc2ccc(SC(F)F)cc2)s1)c1ccccc1	-	-	-	-	-	-
SMILES	Giardia FBPA inh	LmPK inh	Shiga toxin inh	Tb PYK inh	RE007 growth inh	CHX counter
O=S(=O)(Cc1cc(-c2ccccc2Cl)no1)c1ccccc1	-	-	121	-	-	38
Clc1ccc(CN2CCCCCCC2)cc1Cl	?	-	-	-	?	-
COc1ccc(-c2ncncc2-c2ccccc2)c(O)c1	-	-	-	-	-	-
CN1CSC2=C(C#N)C(c3cccc(OCc4ccccc4)c3)CC(=O)N2C1 (stereo not given)	?	-	-	?	-	-
COc1cccc(/C=C2\N=C3CCCCCN3C2=O)c1	-	-	106	-	-	52
Cc1ccc(NC(=O)c2ccc3snnc3c2)cc1Cl	.	.	.	-	.	.
Cc1cccc(CNC(=O)CCCN2C(=O)COc3ccc(C)cc32)c1	.	.	.	-	.	.
Cc1cc(C)c2c(-n3cccc3)c(C(=O)NCCCN3CCCCC3)sc2n1	.	.	.	-	.	.
COc1ccc(/C=N/NC(=O)c2ccccc2)cc1CN1CCN(c2ccc(F)cc2)CC1	-	-	-	-	-	12.4
COc1ccc(F)cc1S(=O)(=O)NCCc1csc2nc(-c3cccc(C)c3)nn12	.	.	.	-	.	.
O=C(NCCN1CCNCC1)c1ccccn1	-	-	101	-	-	-
COc1ccccc1NC(=O)c1cc(=O)[nH]c2ccccc12	-	-	.	-	-	-
CCOC(=O)Oc1ccc2c(c1)C(C)=CC(C)(C)N2C(=O)OCC	-	-	-	-	-	-
COc1ccc2c(c1)CCc1cnoc1-2	.	.	.	-	?	.
COc1ncc2nc(-c3ccc(Cl)cc3)c(=O)n(C[C@H]3CCCO3)c2n1	-	.	.	-	.	.
Nc1nonc1C(=O)N/N=C/c1ccc(-c2cccc([N+](=O)[O-])c2)o1	-	-	-	-	-	-
O=C(OCC(=O)N1CCCc2ccccc21)c1cc(Cl)ccc1O	.	-	-	-	-	-
Cc1cccc(S(=O)(=O)Nc2cccc(-c3ccc(N4CCCCC4)nn3)c2)c1	.	.	73	-	.	59
O=S1(=O)N=C(Nc2ccc(N3CCOCC3)cc2)c2ccccc21	-	-	-	-	-	-
Cc1cccc(C(=O)N2CCc3cc(CNS(=O)(=O)c4ccc(F)c(Cl)c4)ccc32)c1	.	.	.	-	.	.
Cc1ccccc1NC(=O)c1sc2nc(N3CCOCC3)c3c(c2c1N)CCCC3	.	-	-	?	-	19
CN(Cc1nc(-c2cccs2)no1)CC(O)c1ccccc1 (stereo not given)	-	-	56	-	-	44
COC(=O)c1c(C)[nH]c(C(=O)OCc2ccc(F)cc2)c1C	-	-	134	-	-	78
CC(C)(C)C1CCc2onc(C(=O)Nc3cnn(Cc4ccc(F)cc4)c3)c2C1 (stereo not given)	-	-	-	-	-	-
Fc1cccc(/C=N/Nc2ncnc3nc[nH]c23)c1	-	?	71	-	-	83
CC(=O)c1cccc(NS(C)(=O)=O)c1	-	-	-	-	-	-
O=Cc1ccccc1OCc1ccc2c(c1)OCO2	-	-	100	?	?	46

Screening results deposited in PubChem BioAssay by National Center for Advancing Translational Sciences (NCATS).
